From PubChem BioAssay
This excerpt belongs to a sample that is enriched for hits.
Methyltransferases: Primary Screen for Target Class Profiling of Small Molecule Inhibitors of Methyltransferases; purified enzyme, MTase-Glo SAH luminescence; hits give low values; calls only at 40 µM; 25,000 compounds, 3.9% hits; AID 1745853, 2022; call rule not given here
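Each enzyme was reacted with SAM and its substrate, with compounds tested once at 40 uM; SAH formed was read by MTase-Glo luminescence.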
* = called active by the depositor; i = inactive; + = active, no number; ! = a repeat was not active. % is set by controls: 0 for no effect and ±100 for the full control effect.

SMILES	Methyltransferases
COc1cc(/C=C/C(=O)OC[C@H]2O[C@H](O[C@]3(CO)O[C@H](CO)[C@@H](O)[C@@H]3O)[C@H](O)[C@@H](O)[C@@H]2O)cc(OC)c1O	i
O=C1NC2CCCCN2C12CCN(CCCN1c3ccccc3CCc3ccc(Cl)cc31)CC2 (stereo not drawn)	+
CCCNC(=O)N1Cc2c(sc3c2CCCC3)-n2cccc2C1c1ccc(OCC)cc1 (stereo not drawn)	i
Cc1ccc2n1CCN(C(=O)Nc1cccc(C(F)(F)F)c1)C2C(C)C (stereo not drawn)	i
O=C(CCc1nnc2ccc(NCCCN3CCCC3=O)nn12)NCc1ccc(F)cc1	i
N#C/C(=C1\Nc2ccccc2S1)c1ccnc(NCCc2cccnc2)n1	+
Cc1ccccc1NS(=O)(=O)c1cc2[nH]c(=O)[nH]c2cc1C	i
COc1cc(Nc2ncc3c(n2)-c2ccc(Cl)cc2C(c2c(F)cccc2OC)=NC3)ccc1C(=O)O	+!
O=C(CCc1nnc2n(Cc3ccc(F)cc3)c(=O)c3ccccc3n12)NCc1ccc(F)cc1	i
CC1(C)CC[C@]2(C(=O)O[C@@H]3O[C@H](CO)[C@@H](O)[C@H](O)[C@H]3O)CC[C@]3(C)C(=CCC4[C@@]5(C)CC[C@H](O[C@@H]6O[C@H](C(=O)O)[C@@H](O)[C@H](O)[C@H]6O)C(C)(C)C5CC[C@]43C)C2C1 (stereo partly drawn)	i
CCCn1c(=O)c2ccc(C(=O)NC(C)C)cc2n2c(=O)n(CC(=O)N(C)c3ccc(F)cc3)nc12	i
CC(=O)O[C@H]1C[C@@H](O)C(C)(C)C2C[C@@H](OC(C)=O)[C@]3(C)C(CC[C@@]4(C)[C@H](c5ccoc5)OC(=O)[C@H]5O[C@]543)[C@]21C (stereo partly drawn)	i
Cc1[nH]nc2ccc(-c3cncc(OC[C@@H](N)Cc4ccccc4)c3)cc12	+
Fc1ccc2[nH]ccc2c1-c1nc(N2CCOCC2)c2sc(CN3CCN(CC4CC4)CC3)cc2n1	+
Cc1ccc(NS(=O)(=O)c2ccc3[nH]c4c(c3c2)CCCC4)cc1C	i
C=C[C@H]1[C@H](O[C@@H]2O[C@H](CO)[C@@H](O)[C@H](O)[C@H]2O)OC=C(C(=O)OC)[C@H]1C/C=C(/C=O)[C@@H]1C(C(=O)OC)=CO[C@@H](O[C@@H]2O[C@H](CO)[C@@H](O)[C@H](O)[C@H]2O)[C@@H]1C=C	+
O=C(O)COCCN1CCN(C(c2ccccc2)c2ccc(Cl)cc2)CC1 (stereo not drawn)	i
O=C1c2ccccc2-c2nc3nnnn3nc21 (tested in a mixture with another compound)	+
Cc1cccc(NC(=O)Cn2nc3n(CCC(C)C)c(=O)c4ccc(C(=O)NCC(C)C)cc4n3c2=O)c1	i
CC1(C(=O)NCc2ccccc2)Cn2c(cc3ccccc32)C(=O)N1Cc1ccc(F)cc1 (stereo not drawn)	i
COc1ccc(N2CCN(C(=O)CCCc3nnc4n5nc(C)nc5c5ccccc5n34)CC2)cc1	i
O=C(CCc1nnc2n(Cc3ccc(F)cc3)c(=O)c3ccccc3n12)N1CCC(N2CCCCC2)CC1	+
C=C1C(=O)O[C@@H]2C[C@H](C)[C@@]3(O)C=C(C(C)=O)[C@]4(CC3C[C@H]12)C(=O)O[C@H]1C[C@@H](C)C(CCC(C)=O)=CC[C@H]14 (stereo partly drawn)	i
CC1=C(CCC(C)O[C@@H]2O[C@H](CO)[C@@H](O)[C@H](O)[C@H]2O)C(C)(C)CCC1=O (stereo partly drawn)	+
COc1ccc(N2C(=O)c3cc(-c4cccs4)nn3CC2(C)C(=O)NC2CCCCC2)cc1 (stereo not drawn)	i
SMILES	Methyltransferases
CCOC(=O)c1cc2n(n1)CC(C)(C(=O)NC1CCCC1)N(c1ccccc1CC)C2=O (stereo not drawn)	i
O=C(C1CCC1)N1CCC(Cc2nncn2Cc2ccccc2)CC1	i
Cc1ccccc1CN1C(=O)c2cc3ccccc3n2CC1(C)C(=O)NCCCOC(C)C (stereo not drawn)	i
Oc1ccc(/C=C/c2cc(O)cc(O)c2)cc1	i
COc1ccc(CCN2C(=O)c3cc4ccccc4n3CC2(C)C(=O)NCCC(C)C)c(OC)c1 (stereo not drawn)	i
COc1ccc(-c2cc3n(n2)CC(C)(C(=O)NCc2ccccc2OC)N(c2ccc(F)cc2F)C3=O)cc1 (stereo not drawn)	i
O=C(O)c1ccc(CC2CCN(Cc3ccccn3)C2)cc1 (stereo not drawn)	i
CC(C)NC(=O)CSc1nnc2n(C)c(=O)c3ccc(C(=O)NC4CCCC4)cc3n12	i
CN1CCCCC1CCNC(=O)c1ccc(N2CCOCC2)nc1 (stereo not drawn)	i
COc1ccccc1NC(=O)CSc1nnc2n(CCC(C)C)c(=O)c3ccccc3n12	i
CNC1CCC(N(Cc2cccc(-c3ccncc3)c2)C(=O)c2sc3c(F)ccc(F)c3c2Cl)CC1 (stereo not drawn)	+!
CNCCN(C)Cc1cn[nH]c1-c1ccc(OC2CC(OCCC3CCOCC3)C2)cc1 (stereo not drawn)	+
Cn1c(=O)c2ccc(C(=O)NC3CCCC3)cc2n2c(=O)n(CC(=O)c3cccc(Cl)c3)nc12	i
CN1CCCN(C[C@@H]2CN(C(=O)c3ccn(C)n3)C[C@@H]2CO)CC1	i
CN1C(=O)c2cc(C(=O)N3CCN(C4CCCCC4)CC3)nn2CC1(C)C(=O)NC1CCCCCC1 (stereo not drawn)	i
Cc1cc(O[C@@H]2O[C@H](COC(=O)CC(=O)O)[C@@H](O)[C@H](O)[C@H]2O)c(C(C)C)cc1O	i
CC(=O)OC/C(=C/C(=O)O)CC[C@@H]1C(CO)=CC[C@@H]2C(C)(C)CCC[C@@]12C	+
Cc1ccccc1N1C(=O)c2cc(-c3cccs3)nn2CC1(C)C(=O)NC1CCCCCC1 (stereo not drawn)	i
CCN(CCCNC(=O)CCc1nnc2n(Cc3ccccc3)c(=O)c3ccccc3n12)c1ccccc1	i
COc1cc2ncnc(N3CCC(Oc4cnc5ccccc5n4)C3)c2cc1OC (stereo not drawn)	i
CCCNC(=O)C1CCc2ncc(-c3ccc(OC)cc3)n2C1 (stereo not drawn)	i
C[C@@H]1O[C@@H](O[C@H]2[C@H](OC(=O)[C@]34CCC(C)(C)C[C@H]3C3=CCC5[C@@]6(C)C[C@H](O)[C@H](O[C@@H]7O[C@H](CO)[C@@H](O)[C@H](O)[C@H]7O)[C@@](C)(CO)C6[C@H](O)C[C@@]5(C)[C@]3(C)CC4)OC[C@H](O)[C@@H]2O)[C@H](O)[C@H](O)[C@H]1O[C@@H]1OC[C@@H](O)[C@H](O[C@@H]2OC[C@](O)(CO)[C@H]2O)[C@H]1O (stereo partly drawn)	i
c1ccc(CCc2nc3nccc(-c4cccnc4)n3n2)cc1	i
CCOc1ccccc1NS(=O)(=O)c1ccc2c(c1)NC(=O)CC(=O)N2	i
CN1CCN(c2ccc(C(=O)Nc3n[nH]c4ccc(Cc5cc(F)cc(F)c5)cc34)c(NC3CCOCC3)c2)CC1	i
SMILES	Methyltransferases
COc1ccc(CNC(=O)CCC2CCCN(C(=O)CCN3CCCCO3)C2)c(OC)c1 (stereo not drawn)	i
Cc1c(Cl)cccc1N1C(=O)c2cc(-c3ccccc3)nn2CC1(C)C(=O)NCc1ccccc1 (stereo not drawn)	i
CC(=O)NC(Cc1ccccc1)C(=O)O (stereo not drawn)	i
COCCCNC(=O)C1(C)Cn2nc(-c3ccccc3)cc2C(=O)N1c1ccc(C)c(Cl)c1 (stereo not drawn)	i
O=C(O)Cc1c(-c2ccccc2)c2cc(Cl)ccc2[nH]c1=O	i
CC1CCN(C(c2ccc(F)cc2)c2ccc(C(C)C(=O)O)cc2-c2ccc(C(F)(F)F)cc2)CC1 (stereo not drawn)	+
Fc1ccccc1Nc1ccnc(N2CC3CCC(C2)N3CC(F)(F)F)n1	i
CN(C)[C@@H]1C[C@@H](CO)N(C(=O)c2csc3nc(-c4ccccc4Cl)cn23)C1	i
Cc1cccc(CN2C(=O)c3cc4ccccc4n3CC2(C)C(=O)NCCC(C)C)c1 (stereo not drawn)	i
C=C(C(=O)O)[C@@H]1CC[C@H](C)[C@@H]2CC(=O)C(C)=C2C1	+
CCc1c(Cl)c(O)c(Cl)c(O)c1C(=O)O[C@H]1[C@H](O)[C@H](OC)[C@H](OC/C2=C\C=C\C[C@H](O)/C(C)=C\[C@H](CC)[C@@H](O[C@@H]3OC(C)(C)[C@@H](OC(=O)C(C)C)[C@H](O)[C@@H]3O)/C(C)=C/C(C)=C/C[C@@H]([C@@H](C)O)OC2=O)O[C@@H]1C	+
COc1cccc(-c2cc(-c3cccs3)nc3c(C)noc23)c1	i
